# PubChem BioAssay (EPA / NIEHS)
# Where “and” joins values, the source holds several entries; their conditions need not be identical. Equal entries are not always repeated. Records with an inconclusive call do not appear. Calls of active or inactive are those of the source. How the source made its calls: active means hit-call score of the fitted dose curve at least 0.9, where 1 is the maximum; inconclusive means response in the unintended direction; inactive means score below 0.9.
# What was measured:
# [1] = system: turtle Estrogen Receptor (ESR1), gene 101933533; assay: ATG_trERa_XSP1: Attagene TRANS-FACTORIAL Multi-Species (XSP1) HepG2 Assay for turtle Estrogen Receptor (ESR1) (AID 2283781)
# Summary of the method: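 Turtle ERa as a GAL4 chimera in transiently transfected HepG2 cells; reporter mRNA quantified 24 h after dosing by RT-PCR and capillary electrophoresis. 3 nM 6-alpha-fluorotestosterone present; gain of signal versus DMSO.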
# [2] = target: GAL4 Transcription Factor (Internal Marker), GAL4 (gene 855828) (UniProt P04386); assay: ATG_GAL4_XSP1: Attagene TRANS-FACTORIAL Multi-Species (XSP1) HepG2 Assay for GAL4 Transcription Factor (Internal Marker) (AID 2283789)
# Chain of GAL4 Transcription Factor (Internal Marker), GAL4 (gene 855828) (P04386 whole entry, looked up, the tested form may be a part): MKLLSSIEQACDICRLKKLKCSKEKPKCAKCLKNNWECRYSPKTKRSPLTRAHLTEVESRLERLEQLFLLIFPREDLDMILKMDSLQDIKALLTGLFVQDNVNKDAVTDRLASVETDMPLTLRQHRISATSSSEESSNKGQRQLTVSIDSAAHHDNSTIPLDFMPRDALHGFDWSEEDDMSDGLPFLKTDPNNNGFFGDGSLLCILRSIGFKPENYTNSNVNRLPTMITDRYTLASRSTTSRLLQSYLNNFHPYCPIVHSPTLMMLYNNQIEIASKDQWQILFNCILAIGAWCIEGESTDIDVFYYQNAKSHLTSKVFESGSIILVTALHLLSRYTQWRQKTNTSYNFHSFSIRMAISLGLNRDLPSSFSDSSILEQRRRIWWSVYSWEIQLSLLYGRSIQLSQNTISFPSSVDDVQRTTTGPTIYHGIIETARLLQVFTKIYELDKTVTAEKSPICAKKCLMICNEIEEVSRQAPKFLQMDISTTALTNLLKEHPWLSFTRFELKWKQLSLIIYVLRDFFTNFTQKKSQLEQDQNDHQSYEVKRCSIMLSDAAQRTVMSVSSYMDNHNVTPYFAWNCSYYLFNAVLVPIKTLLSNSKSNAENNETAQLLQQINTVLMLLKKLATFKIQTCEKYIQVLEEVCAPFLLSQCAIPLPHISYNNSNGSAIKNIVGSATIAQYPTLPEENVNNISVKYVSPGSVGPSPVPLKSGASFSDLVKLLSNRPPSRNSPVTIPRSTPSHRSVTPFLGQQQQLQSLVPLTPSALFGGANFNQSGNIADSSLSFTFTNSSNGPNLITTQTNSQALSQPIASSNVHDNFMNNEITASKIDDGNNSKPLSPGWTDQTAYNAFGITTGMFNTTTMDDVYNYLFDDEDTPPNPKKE
# Summary of the method: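 HepG2 cells transiently transfected with multiplexed GAL4-UAS reporter units were exposed for 24 h with 3 nM 6-alpha-fluorotestosterone present. Reporter mRNA was quantified by RT-PCR, FAM labelling, HpaI digestion and capillary electrophoresis; background-control readout, gain-of-signal versus DMSO.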
# [3] = ATG_M_06_XSP1: Attagene TRANS-FACTORIAL Multi-Species (XSP1) HepG2 Assay for M06 Transcription Factor (Internal Marker) (AID 2283790)
# Summary of the method: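 Transfected HepG2 multi-reporter system treated 24 h in the presence of 3 nM 6-alpha-fluorotestosterone. The M06 internal marker transcript was quantified by RT-PCR with capillary electrophoresis as a background control, and gain of signal was scored versus DMSO.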
# [4] = ATG_M_61_XSP1: Attagene TRANS-FACTORIAL Multi-Species (XSP1) HepG2 Assay for M61 Transcription Factor (Internal Marker) (AID 2283797)
# Summary of the method: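 HepG2 cells transiently transfected with multiplexed GAL4-driven reporter units, dosed 24 h with 3 nM 6-alpha-fluorotestosterone present. Reporter mRNA quantified by RT-PCR, 6-FAM labelling, HpaI digestion and capillary electrophoresis; internal-marker background control, gain of signal versus DMSO.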
# [5] = system: zebrafish Peroxisome Proliferator-activated Receptor gamma (PPARg), gene 557037; assay: ATG_zfPPARg_XSP1: Attagene TRANS-FACTORIAL Multi-Species (XSP1) HepG2 Assay for zebrafish Peroxisome Proliferator-activated Receptor gamma (PPARg) (AID 2283801)
# Summary of the method: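 HepG2 cells transiently transfected with GAL4-UAS reporter units including a zebrafish PPARg–GAL4 chimera, dosed 24 h with 3 nM 6-alpha-fluorotestosterone present. Reporter mRNA quantified by RT-PCR, FAM labelling, HpaI digestion and capillary electrophoresis; induction versus DMSO.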
# [6] = target: Nuclear receptor subfamily 1 group I member 2 (Mus musculus) (UniProt O54915); assay: ATG_mPXR_XSP1: Attagene TRANS-FACTORIAL Multi-Species (XSP1) HepG2 Assay for mouse Pregnane X Receptor (PXR) (AID 2283803)
# Chain of Nuclear receptor subfamily 1 group I member 2 (Mus musculus) (O54915 whole entry, looked up, the tested form may be a part): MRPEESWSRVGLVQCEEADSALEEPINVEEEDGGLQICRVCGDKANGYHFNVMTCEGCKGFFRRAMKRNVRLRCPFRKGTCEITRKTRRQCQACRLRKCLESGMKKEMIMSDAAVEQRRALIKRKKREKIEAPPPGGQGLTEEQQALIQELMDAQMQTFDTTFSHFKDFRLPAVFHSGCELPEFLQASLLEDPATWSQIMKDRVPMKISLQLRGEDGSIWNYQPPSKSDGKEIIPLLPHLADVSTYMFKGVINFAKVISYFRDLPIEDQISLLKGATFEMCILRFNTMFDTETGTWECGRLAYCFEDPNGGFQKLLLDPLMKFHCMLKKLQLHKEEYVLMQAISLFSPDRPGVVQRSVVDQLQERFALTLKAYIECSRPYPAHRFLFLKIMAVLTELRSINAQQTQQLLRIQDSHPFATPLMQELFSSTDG
# Summary of the method: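 Transiently transfected HepG2 cells expressing a receptor-Gal4 chimera drive a GAL4-UAS reporter; 3 nM 6-alpha-fluorotestosterone included. Reporter mRNA read 24 h post-dose by RT-PCR and capillary electrophoresis; gain of signal relative to DMSO.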
# [7] = target: frog Thyroid hormone Receptor alpha (TRa), thra-a (gene 397942) (UniProt P15204); assay: ATG_frTRa_XSP1: Attagene TRANS-FACTORIAL Multi-Species (XSP1) HepG2 Assay for frog Thyroid hormone Receptor alpha (TRa) (AID 2283804)
# Chain of frog Thyroid hormone Receptor alpha (TRa), thra-a (gene 397942) (P15204 whole entry, looked up, the tested form may be a part): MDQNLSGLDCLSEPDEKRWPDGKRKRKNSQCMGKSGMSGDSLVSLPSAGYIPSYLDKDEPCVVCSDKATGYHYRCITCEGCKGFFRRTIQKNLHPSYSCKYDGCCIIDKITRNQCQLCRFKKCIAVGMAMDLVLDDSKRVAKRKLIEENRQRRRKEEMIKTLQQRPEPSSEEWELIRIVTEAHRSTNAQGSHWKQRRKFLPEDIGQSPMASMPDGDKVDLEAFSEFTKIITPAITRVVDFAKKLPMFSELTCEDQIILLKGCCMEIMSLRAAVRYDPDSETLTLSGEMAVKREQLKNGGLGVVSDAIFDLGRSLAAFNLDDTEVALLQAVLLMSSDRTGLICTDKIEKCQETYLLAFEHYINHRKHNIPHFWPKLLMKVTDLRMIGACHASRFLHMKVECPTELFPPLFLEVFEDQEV
# Summary of the method: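 HepG2 cells transiently transfected with frog TRa-GAL4 chimeric reporter units, dosed 24 hr with 3 nM 6-alpha-fluorotestosterone present; reporter mRNA quantified by RT-PCR, fluorescent labelling and capillary electrophoresis, gain of signal versus DMSO.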
# [8] = system: turtle Thyroid Hormone Receptor, alpha (TRa), gene 101949057; assay: ATG_trTRa_XSP1: Attagene TRANS-FACTORIAL Multi-Species (XSP1) HepG2 Assay for turtle Thyroid Hormone Receptor, alpha (TRa) (AID 2283806)
# Summary of the method: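 HepG2 cells transiently transfected with GAL4-UAS reporter units and chimeric receptor-Gal4 constructs, with 3 nM 6-alpha-fluorotestosterone present. Reporter mRNA was quantified 24 h after dosing by RT-PCR, 6-FAM labelling and capillary electrophoresis; gain of signal versus DMSO.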
# [9] = target: zebrafish Thyroid Hormone Receptor beta (TRb), thrb (gene 30607) (UniProt Q9PVE4); assay: ATG_zfTRb_XSP1: Attagene TRANS-FACTORIAL Multi-Species (XSP1) HepG2 Assay for zebrafish Thyroid Hormone Receptor beta (TRb) (AID 2283809)
# Chain of zebrafish Thyroid Hormone Receptor beta (TRb), thrb (gene 30607) (Q9PVE4 whole entry, looked up, the tested form may be a part): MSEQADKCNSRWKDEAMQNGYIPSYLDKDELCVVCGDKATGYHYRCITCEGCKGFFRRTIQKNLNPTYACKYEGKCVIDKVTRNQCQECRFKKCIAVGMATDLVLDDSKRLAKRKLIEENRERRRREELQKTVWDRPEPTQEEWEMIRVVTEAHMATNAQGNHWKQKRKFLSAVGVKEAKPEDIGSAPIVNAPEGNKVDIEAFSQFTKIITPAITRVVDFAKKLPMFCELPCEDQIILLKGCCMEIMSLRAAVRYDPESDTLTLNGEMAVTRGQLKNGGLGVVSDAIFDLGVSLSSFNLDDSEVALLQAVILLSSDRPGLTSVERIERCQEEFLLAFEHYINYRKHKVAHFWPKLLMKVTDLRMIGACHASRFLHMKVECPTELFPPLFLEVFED
# Summary of the method: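 HepG2 cells transiently transfected with multiplexed GAL4-UAS reporter units expressing chimeric zebrafish TRb–Gal4. Dosed 24 h with 3 nM 6-alpha-fluorotestosterone present; reporter mRNA measured by RT-PCR, HpaI digestion and capillary electrophoresis; gain of signal versus DMSO.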
# [10] = ATG_M_06_XSP2: Attagene TRANS-FACTORIAL Multi-Species (XSP2) HepG2 Assay for M06 Transcription Factor (Internal Marker) (AID 2283811);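 further: hits are increases in signal above the DMSO baseline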
# Summary of the method: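 HepG2 cells transiently transfected with GAL4-UAS multiple reporter units, medium containing 3 nM 6-alpha-fluorotestosterone and 1.5 nM norgestrel; reporter mRNA measured 24 hours post-dosing by RT-PCR and capillary electrophoresis. Internal background marker, gain of signal vs DMSO.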
# [11] = system: turtle Estrogen Receptor (ERa), gene 101933533; assay: ATG_trERa_XSP2: Attagene TRANS-FACTORIAL Multi-Species (XSP2) HepG2 Assay for turtle Estrogen Receptor (ERa) (AID 2283812);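 further: human HepG2 liver cells transiently expressing turtle ERa-Gal4 chimeric receptor; actives raise reporter signal above DMSO so AC50 reflects agonist activity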
# Summary of the method: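 HepG2 cells transiently transfected with GAL4-UAS reporter units expressing turtle ERa-Gal4 chimera. Reporter mRNA measured after 24 h dosing by RT-PCR, fluorescent labelling and capillary electrophoresis; gain of signal fitted versus DMSO.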
# [12] = target: GAL4 Transcription Factor (Internal Marker), GAL4 (gene 855828) (UniProt P04386); assay: ATG_GAL4_XSP2: Attagene TRANS-FACTORIAL Multi-Species (XSP2) HepG2 Assay for GAL4 Transcription Factor (Internal Marker) (AID 2283814);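 further: GAL4 reporter mRNA background control in MRTU transfected cells not a receptor target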
# Summary of the method: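 HepG2 cells transiently transfected with GAL4-UAS reporter units, stimulated with 3 nM 6-alpha-fluorotestosterone plus 1.5 nM norgestrel, dosed 24 h. Reporter mRNA by RT-PCR/capillary electrophoresis; gain-of-signal fit versus DMSO, background control.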
# [13] = target: chicken Estrogen Receptor (ERa), ESR1 (gene 396099) (UniProt P06212); assay: ATG_chERa_XSP2: Attagene TRANS-FACTORIAL Multi-Species (XSP2) HepG2 Assay for chicken Estrogen Receptor (ERa) (AID 2283817);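 further: actives raise reporter signal above DMSO so AC50 reflects ER activation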
# Chain of chicken Estrogen Receptor (ERa), ESR1 (gene 396099) (P06212 whole entry, looked up, the tested form may be a part): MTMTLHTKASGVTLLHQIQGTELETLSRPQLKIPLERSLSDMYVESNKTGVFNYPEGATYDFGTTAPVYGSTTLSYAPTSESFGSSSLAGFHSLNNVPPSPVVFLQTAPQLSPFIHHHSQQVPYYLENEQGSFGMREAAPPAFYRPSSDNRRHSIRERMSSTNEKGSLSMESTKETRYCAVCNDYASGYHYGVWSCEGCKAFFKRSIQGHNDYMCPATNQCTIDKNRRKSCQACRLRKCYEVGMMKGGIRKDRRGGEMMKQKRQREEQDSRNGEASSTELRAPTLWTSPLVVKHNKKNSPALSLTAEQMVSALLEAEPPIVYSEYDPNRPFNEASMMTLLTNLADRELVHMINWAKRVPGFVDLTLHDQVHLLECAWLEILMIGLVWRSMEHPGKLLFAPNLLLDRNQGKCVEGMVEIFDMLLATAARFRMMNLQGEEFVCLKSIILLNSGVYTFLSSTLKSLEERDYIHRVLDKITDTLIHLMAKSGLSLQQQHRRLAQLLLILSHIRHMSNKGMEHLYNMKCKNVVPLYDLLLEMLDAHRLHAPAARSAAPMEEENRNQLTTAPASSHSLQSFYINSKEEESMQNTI
# Summary of the method: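 Transiently transfected HepG2 cells expressing chimeric chicken ERa-GAL4 reporter units, dosed 24 h with 3 nM 6-alpha-fluorotestosterone and 1.5 nM norgestrel present. Reporter mRNA measured by RT-PCR and capillary electrophoresis; gain-of-signal fitted relative to DMSO.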
# [14] = target: AR (gene 367) (UniProt P10275); assay: ACEA_AR_agonist_80hr: ACEA Biosciences xCELLigence Real-Time Cell Analysis on Androgen Receptor Agonism for Proliferation (AID 2283783);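 further: hits increase impedance growth signal above DMSO baseline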
# Chain of AR (gene 367) (P10275 whole entry, looked up): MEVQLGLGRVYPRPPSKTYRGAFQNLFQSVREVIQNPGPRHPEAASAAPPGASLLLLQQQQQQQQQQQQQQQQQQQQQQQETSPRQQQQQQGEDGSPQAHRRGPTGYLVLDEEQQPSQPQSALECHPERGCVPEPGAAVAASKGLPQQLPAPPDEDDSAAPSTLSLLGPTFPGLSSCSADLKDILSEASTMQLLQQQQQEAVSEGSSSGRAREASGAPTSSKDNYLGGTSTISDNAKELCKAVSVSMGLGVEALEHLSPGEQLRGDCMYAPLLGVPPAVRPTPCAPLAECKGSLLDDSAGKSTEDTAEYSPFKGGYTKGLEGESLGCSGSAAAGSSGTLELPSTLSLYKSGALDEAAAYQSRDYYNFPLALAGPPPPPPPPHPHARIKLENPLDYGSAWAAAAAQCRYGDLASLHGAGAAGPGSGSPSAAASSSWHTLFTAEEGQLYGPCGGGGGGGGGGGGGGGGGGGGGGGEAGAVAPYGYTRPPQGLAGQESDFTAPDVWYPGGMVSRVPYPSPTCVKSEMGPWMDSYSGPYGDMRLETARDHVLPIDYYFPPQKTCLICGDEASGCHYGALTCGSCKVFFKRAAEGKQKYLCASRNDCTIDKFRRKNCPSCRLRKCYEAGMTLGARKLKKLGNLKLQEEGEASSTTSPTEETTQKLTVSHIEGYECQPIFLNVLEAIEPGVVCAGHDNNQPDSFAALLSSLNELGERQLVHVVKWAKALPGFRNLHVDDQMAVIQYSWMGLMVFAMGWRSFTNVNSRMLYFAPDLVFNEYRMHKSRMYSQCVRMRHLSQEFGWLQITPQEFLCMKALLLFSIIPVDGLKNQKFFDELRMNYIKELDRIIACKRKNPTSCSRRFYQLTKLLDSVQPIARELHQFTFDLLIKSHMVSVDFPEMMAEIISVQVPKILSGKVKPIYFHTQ
# Summary of the method: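 Proliferation of 22Rv1 prostate cancer cells tracked by electrical impedance, endpoint taken at 80 hours after dosing. Eight-point 1:4 dilutions from 100 uM maximum final, duplicate; testosterone and MG132 as positive controls, assay media as negative.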
# [15] = target: AR (gene 367) (UniProt P10275); assay: ACEA_AR_antagonist_80hr: ACEA Biosciences xCELLigence Real-Time Cell Analysis on Androgen Receptor Antagonism for Proliferation (AID 2283787);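 further: 22Rv1 human prostate cancer cells with growth followed by electrical impedance; hits lower the impedance growth signal relative to DMSO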
# Summary of the method: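 22Rv1 cells in assay medium, growth tracked by electrical impedance; compounds eight-point 1:4 dilutions from 100 uM final, duplicate plates. Endpoint at 80 h; loss of signal versus DMSO.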
# [16] = ACEA_ER_AUC_viability: ACEA Biosciences xCELLigence Real-Time Cell Analysis on Estrogen Receptor Agonism for Viability (AID 2283782);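 further: continuous compound exposure with impedance area under curve over 80 h; hit means loss of impedance signal meaning reduced cell growth or viability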
# Summary of the method: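 T47D cells preconditioned in phenol red-free RPMI with charcoal-stripped FBS, then dosed with 8-point 1:4 series from 100 uM (up to 0.5% DMSO). Impedance monitored up to ~80 h; area-under-curve loss versus DMSO taken as viability.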
# [17] = target: Estrogen receptor beta (Homo sapiens) (UniProt Q92731); assay: ATG_hERb_XSP2: Attagene TRANS-FACTORIAL Multi-Species (XSP2) HepG2 Assay for human Estrogen Receptor (ERb) (AID 2283813);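 further: actives raise reporter mRNA above DMSO so AC50 reflects agonist induction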
# Chain of Estrogen receptor beta (Homo sapiens) (Q92731 whole entry, looked up, the tested form may be a part): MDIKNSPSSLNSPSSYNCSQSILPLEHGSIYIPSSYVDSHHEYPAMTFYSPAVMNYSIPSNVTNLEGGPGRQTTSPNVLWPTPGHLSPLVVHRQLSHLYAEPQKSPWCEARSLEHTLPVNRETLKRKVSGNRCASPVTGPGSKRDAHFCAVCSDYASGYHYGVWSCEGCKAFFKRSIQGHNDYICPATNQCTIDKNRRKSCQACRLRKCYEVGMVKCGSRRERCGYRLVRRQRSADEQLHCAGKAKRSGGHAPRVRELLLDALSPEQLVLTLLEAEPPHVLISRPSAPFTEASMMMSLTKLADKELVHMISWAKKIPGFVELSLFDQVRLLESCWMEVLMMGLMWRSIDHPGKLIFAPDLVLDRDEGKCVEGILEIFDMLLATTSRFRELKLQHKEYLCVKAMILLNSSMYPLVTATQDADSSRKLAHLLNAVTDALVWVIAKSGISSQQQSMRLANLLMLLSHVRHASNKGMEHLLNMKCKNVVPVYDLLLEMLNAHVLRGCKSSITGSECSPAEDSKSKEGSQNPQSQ
# Summary of the method: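 HepG2 cells transiently transfected with GAL4-UAS reporter units and chimeric human ERb-Gal4, 24 h exposure. Reporter mRNA quantified by RT-PCR with FAM labelling, HpaI digestion and capillary electrophoresis; gain of signal versus DMSO.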
# [18] = target: zebrafish Estrogen Receptor (ER1), esr1 (gene 259252) (UniProt P57717); assay: ATG_zfER1_XSP2: Attagene TRANS-FACTORIAL Multi-Species (XSP2) HepG2 Assay for zebrafish Estrogen Receptor (ER1) (AID 2283816)
# Chain of zebrafish Estrogen Receptor (ER1), esr1 (gene 259252) (P57717 whole entry, looked up, the tested form may be a part): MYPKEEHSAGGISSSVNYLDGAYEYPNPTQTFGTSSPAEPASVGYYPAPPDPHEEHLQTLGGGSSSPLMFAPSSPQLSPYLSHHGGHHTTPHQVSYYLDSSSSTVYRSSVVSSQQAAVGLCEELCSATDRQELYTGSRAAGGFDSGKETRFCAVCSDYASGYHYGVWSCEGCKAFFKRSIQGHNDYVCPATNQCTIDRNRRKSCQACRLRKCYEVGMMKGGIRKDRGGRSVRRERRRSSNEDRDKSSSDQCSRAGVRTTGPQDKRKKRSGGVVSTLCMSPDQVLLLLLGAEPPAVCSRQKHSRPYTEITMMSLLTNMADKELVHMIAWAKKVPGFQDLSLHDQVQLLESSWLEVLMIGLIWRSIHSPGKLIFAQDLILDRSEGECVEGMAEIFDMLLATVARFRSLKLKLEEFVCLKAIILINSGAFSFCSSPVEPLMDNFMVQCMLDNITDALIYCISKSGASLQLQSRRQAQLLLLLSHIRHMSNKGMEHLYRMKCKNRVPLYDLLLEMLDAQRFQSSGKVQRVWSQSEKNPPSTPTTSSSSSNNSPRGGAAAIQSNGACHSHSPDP
# Summary of the method: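 HepG2 cells transiently transfected with a GAL4-UAS reporter and a chimeric zebrafish ER1-Gal4 construct, dosed 24 h. Reporter mRNA quantified by RT-PCR, labelling, HpaI digestion and capillary electrophoresis, relative to DMSO.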
# [19] = STM_H9_NormalizedViability: Cytotoxicity Assessment at 120 hours in the Stemina devTOX quickPredict H9 human embryonic stem cell (hESC)-based Assay (AID 2283784)
# Summary of the method: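 Undifferentiated H9 hESCs kept pluripotent were exposed to compound, with media and chemical replaced every 24h. CellTiter-Fluor protease-substrate fluorescence was background-corrected and normalized per plate to the 0.1% DMSO vehicle; signal loss indicates reduced viability.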
smiles,measurement,setting,value
CC(C)(C)NC(=O)[C@H]1CC[C@H]2[C@@H]3CC[C@H]4NC(=O)C=C[C@]4(C)[C@H]3CC[C@]12C,outcome,[1],inactive
same,outcome,[2],inactive
same,outcome,[3],inactive
same,outcome,[4],inactive
same,outcome,[5],inactive
same,AC50,[6],3.8 µM (active)
same,outcome,[7],inactive
same,outcome,[8],inactive
same,outcome,[9],inactive
same,outcome,[10],inactive
same,outcome,[11],inactive
same,outcome,[12],inactive
same,outcome,[13],inactive
Cc1ccc(C)c(OCCCC(C)(C)C(=O)O)c1,outcome,[14],inactive
same,outcome,[15],inactive
CCc1cccc(C)c1N,outcome,[15],inactive
O=C(Cl)c1c(Cl)c(Cl)c(C(=O)Cl)c(Cl)c1Cl,outcome,[16],inactive
CCCCCCCCCCCCc1ccc(O)cc1,AC50,[16],20 µM (active)
same,outcome,[10],inactive
same,AC50,[11],327 nM (active) and 57.8 nM (active)
same,outcome,[17],inactive
same,outcome,[12],inactive
same,AC50,[18],470 nM (active)
same,AC50,[13],526 nM (active) and 135 nM (active)
Cc1c(C(=O)c2c[nH]n(C)c2=O)ccc(S(C)(=O)=O)c1C1=NOCC1,outcome,[15],inactive
CC(=O)CC(=O)Nc1ccccc1C,outcome,[16],inactive
O=C(O)c1ccc2c(c1)C(=O)OC2=O,outcome,[16],inactive
same,outcome,[14],inactive
same,outcome,[15],inactive
CN(C)Cc1cc(CN(C)C)c(O)c(CN(C)C)c1,outcome,[14],inactive
CN(C)c1ccc2nc3ccc(=[N+](C)C)cc-3sc2c1,AC50,[16],16.5 µM (active)
same,AC50,[19],4.5 µM (active)
CC(=O)OCc1ccccc1,outcome,[16],inactive
same,outcome,[15],inactive
Oc1ccc(-c2ccccc2)c(Cl)c1,AC50,[16],82.6 µM (active)
same,outcome,[14],inactive
same,AC50,[15],0.56 µM (active)
same,AC50,[11],4.73 µM (active) and 2.56 µM (active)
same,AC50,[17],8.87 µM (active) and 8.92 µM (active)
same,AC50,[18],17.3 µM (active) and 20.1 µM (active)
same,AC50,[13],5.68 µM (active) and 2.43 µM (active)
